{"source": "PubChem BioAssay (NCI)", "note": "The panel holds about 83,000 compounds, 20% with a hit somewhere; the sample as a whole holds those more often.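 The endpoint reported here, percent growth, reads 100 for growth as untreated, 0 for no net growth and -100 for all cells dead.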 Calls of active or inactive are those of the source. How the source made its calls: active means growth percent below 10; inactive means the rest."}
{"tested_on": "MDA-MB-231 breast", "assay": "NCI-60 one-dose screen, 48 h (100 = growth as untreated, 0 = no growth, -100 = all killed)", "details": "10 µM unless noted"}
{"smiles": "O=C(Nc1ccccc1)Nc1ncnc2c1ncn2-c1ccc(Cl)cc1", "growth": "80.8% (inactive)"}
{"smiles": "CC(C)c1ccc(C(=O)Nc2nc3ccc(O)c(CN(C)C)c3s2)cc1", "growth": "44.8% (inactive)"}
{"smiles": "Cc1ccc(Nn2c(SCC(=O)Nc3nc(-c4ccccc4)cs3)nc(C)c2C)cc1", "growth": "46% (inactive)"}
{"smiles": "N#CC(C#N)N=Nc1ccc(Br)cc1", "growth": "18.5% (inactive)"}
{"smiles": "CCN1C(=S)N(c2ccccc2)C2C1NN=c1s/c(=C3\\C(=O)N(C(C)C)c4ccccc43)c(=O)n12", "note": "(centres undefined)", "growth": "36.5% (inactive)"}
{"smiles": "CSc1nc2ccccc2cc1/C=[N+](\\[O-])c1ccccc1", "growth": "46.5% (inactive)"}
{"smiles": "CN1CCN(c2cc(Nc3cc(C4CC4)[nH]n3)nc(Nc3ccc(CC(=O)NCc4cccc(F)c4)cc3)n2)CC1", "growth": "14.4% (inactive)"}
{"smiles": "C=CCN=c1sc2c(n1NC(=O)c1cc3ccc1CCc1ccc(cc1)CC3)C(=O)c1ccccc1C2=O", "growth": "-6.76% (active)"}
{"smiles": "Cn1cc(-c2csc(-c3cn(C(=O)OC(C)(C)C)c4ccc(Br)cc34)n2)c2ccnc(Cl)c21", "growth": "61.2% (inactive)"}
{"smiles": "CSc1oc(C)nc1[P+](c1ccccc1)(c1ccccc1)c1ccccc1", "growth": "65.4% (inactive)"}
{"smiles": "C=C1C(=O)O[C@H]2[C@H]1CC/C(Cn1cc(-c3ccccc3)nn1)=C\\CC[C@@]1(C)O[C@@H]21", "growth": "-13% (active)"}
{"smiles": "O=S(=O)(c1ccccc1)n1cc2c(c1)-c1nc(Nc3ncccn3)sc1CC2", "growth": "52.5% (inactive)"}
{"smiles": "Cc1[nH]c(C(=O)Nc2ccccc2OC2CCNCC2)c(Cl)c1Cl", "growth": "-43.4% (active)"}
{"smiles": "COc1ccc(-c2cc(-c3ccc(Cl)cc3)c(C#N)c(=O)n2Cc2ccc(C(=O)Nc3ccccc3N)cc2)cc1", "growth": "67.2% (inactive)"}
{"smiles": "O=C(CN1CCCCC1)Nc1nc(-c2cc3ccccc3oc2=O)cs1", "growth": "103% (inactive)"}
{"smiles": "Oc1ccc(Cl)cc1/C=N\\NC(=S)N/N=C/c1cc(Cl)ccc1O", "growth": "37.2% (inactive)"}
{"smiles": "COC12C=C/C(=C(/C(=O)OCc3ccncn3)C(=O)CCCCCCCCC3(OC)C=C/C(=C(/C(=O)OCc4ccncn4)C(=O)CCCCCCCC1)O3)O2", "growth": "10.6% (inactive)"}
{"smiles": "COc1ccc2c(c1)N(CCO)C1=C(C(=O)OC1)C2c1cccc(F)c1", "note": "(centres undefined)", "growth": "36% (inactive)"}
{"smiles": "CC(=O)Oc1ccc(/C(=C(\\C)c2ccc(Cl)cc2)c2ccc(OCCN3CCCCC3)cc2)cc1", "growth": "50.8% (inactive)"}
{"smiles": "O=C(N(c1ccccc1)c1ccccc1)n1cc(I)c2nc(Cl)nc(Cl)c21", "growth": "67.6% (inactive)"}
{"smiles": "N#Cc1nc(-c2ccccc2)oc1S(=O)(=O)N1CCN(c2ccccc2)CC1", "growth": "105% (inactive)"}
{"smiles": "Cc1ccc(NC(=O)c2sc3nc(C)c(Br)c(C)c3c2N)cc1", "growth": "55.3% (inactive)"}
{"smiles": "O=C(CN1C(=O)S/C(=C\\C(Cl)=C\\c2ccccc2)C1=O)NCCc1ccc(O)cc1", "growth": "30.4% (inactive)"}
{"smiles": "O=C(/C=C/c1cn(-c2ccccc2)nc1-c1ccc(Cl)cc1)c1ccc(F)cc1", "growth": "65.6% (inactive)"}
{"smiles": "CCOC(=O)c1c(NC(=O)c2cccc(C(F)(F)F)c2)sc2c(CN(C)C)c(O)ccc12", "growth": "58.9% (inactive)"}
{"smiles": "N#Cc1c(-c2ccccc2)cc(-c2ccc(Nc3nc(Nc4ccc(Cl)cc4)nc(Nc4ccc(Cl)cc4)n3)cc2)nc1N", "growth": "-31.2% (active)"}
{"smiles": "O=C(/C=C/c1cccs1)Nc1ncc(Cc2ccccc2F)s1", "growth": "33.8% (inactive)"}
{"smiles": "O=S(=O)(Nc1cc(Cl)ccc1Cl)c1ccc(-c2cnc(C3CC3)o2)cc1", "growth": "65.2% (inactive)"}
{"smiles": "CCOC(=O)c1ccc2c(c1)nc(-c1ccccc1)n2C1CCCCC1", "growth": "102% (inactive)"}
{"smiles": "CC(=O)N1N=C(c2ccc(C(F)(F)F)c(F)c2)CC1c1[nH]c(C)c(C(=O)NCC(F)(F)F)c1C", "note": "(centres undefined)", "growth": "38.8% (inactive)"}
{"smiles": "O=C(CN1C(=O)S/C(=C\\c2ccccc2)C1=O)Nc1ncc(Cc2ccccc2Cl)s1", "growth": "101% (inactive)"}
{"smiles": "COc1cc(OCc2cccc(Br)c2C)cc(OC)c1C=O", "growth": "95.2% (inactive)"}
{"smiles": "COc1cc(NS(=O)(=O)c2ccc(-c3cnc(C4CC4)o3)cc2)ccc1F", "growth": "24.2% (inactive)"}
{"smiles": "COC1=CC(c2ccc[nH]2)=N/C1=C\\c1[nH]c(C)c(CC(=O)OCc2ccccc2)c1CCC(=O)OCc1ccccc1", "growth": "-44.5% (active)"}
{"smiles": "Clc1cccc(Nc2ncnc3ccc(-c4cnc5[nH]ccc5c4)cc23)c1", "growth": "75% (inactive)"}
{"smiles": "COc1cc2ncnc(Nc3ccc(F)c(Cl)c3)c2cc1OCC(=O)N1CCN(c2ccccc2)CC1", "growth": "90.5% (inactive)"}
{"smiles": "O=C1Nc2ccccc2/C1=C/c1nc2ccccc2c(=O)[nH]1", "growth": "84.5% (inactive)"}
{"smiles": "CNc1nnc2n(-c3ccccc3)c(=O)c3cnn(-c4ccccc4)c3n12", "growth": "103% (inactive)"}
{"smiles": "C=C1C(=O)O[C@H]2[C@H]1CC/C(COC(=O)c1cc3ccccc3s1)=C\\CC[C@@]1(C)O[C@@H]21", "growth": "-66.1% (active)"}
